# Test results from article PMC5540273 (PLoS ONE, 2017).
# Test system: CDKL3
# Conditions: concentration: 1 μM,replicates: in singlicate; n = 1
# 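Also: KINOMEscan kinase panel screen.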
row,SMILES,%Inh [%]
1,COC(=O)Nc1nc2cc(Oc3ccc(NC(=O)Nc4cc(C(F)(F)F)ccc4Cl)cc3)ccc2[nH]1.Cl [GW697465],0
2,O=C(Nc1n[nH]c2cc(-c3ccco3)ccc12)C1CC1 [SB-737447],0
3,Cc1cccc2c(-c3ccncc3)c(-c3ccc(F)cc3)nn12.Cl [GW461487],0
4,CN1CCN(CCNc2nc3cc(Oc4ccc(NC(=O)Nc5cc(C(F)(F)F)ccc5F)cc4)ccc3[nH]2)CC1.Cl.Cl [GW768504],43
5,c1ccc(Oc2ccc(Nc3ccnc4ccc(-c5ccccn5)cc34)cc2)cc1 [GW407034],0
6,CC(=O)Nc1nc2cnc(Nc3cc(NC(=O)c4cccc(CC(C)(C)C#N)c4)ccc3C)nc2s1,41
7,O=C(NCC1CC1)c1ccc(-c2cc(C(=O)NC3CC3)ccc2F)cc1 [GW810445],28
8,Cc1ccc(CC(=O)N2CCc3cc(-c4cn(C)c5ncnc(N)c45)ccc32)cc1 [GSK2634758],0
9,CSc1nccc(-c2c(-c3ccc(F)cc3)ncn2CCCN2CCOCC2)n1.Cl [SB-217146],0
10,O=C(Nc1ccccc1)c1cccc(Oc2ccc3nccn3n2)c1,0
11,COc1cccc(C2=C(Nc3cccc(Cl)c3)C(=O)NC2=O)c1 [SB-341556],0
12,Cn1ccc2ncnc(Oc3ccc(NC(=O)Nc4cccc(C(F)(F)F)c4)c(Cl)c3)c21,6
13,Cc1ccn2nc(-c3ccc(F)cc3)c(-c3ccncc3)c2c1.Cl [GW457859],0
14,CCCC(=O)Nc1n[nH]c2ncccc12 [SB-601436],0
15,Cn1ccc2ncnc(Oc3ccc(NC(=O)Nc4cccc(C(F)(F)F)c4)c(F)c3)c21,7
16,C[C@@H]1CNc2c(sc3ccc4nc(-c5ccc(O)cc5)ccc4c23)C(=O)N1,5
17,N#Cc1cccc(C(=O)NC2CCN(c3ccnc(Nc4ccc(F)cc4)n3)C2)c1 (stereo not shown) [GSK1379708],0
18,Nc1nccc(-c2ccc3c(N)n[nH]c3c2)n1 [GSK1034945],30
19,COc1cccc(CNC(=O)NC2CCN(c3ccnc(Nc4cc(OC)c(OC)c(OC)c4)n3)C2)c1 (stereo not shown) [GSK1379765],0

row,SMILES,%Inh [%]
1,COc1cc2c(Nc3ccc(NC(=O)c4ccccc4)cc3)ncnc2cc1OCCCN1CCOCC1 [GSK301329],0
2,CC(=O)Nc1ccc(-c2cc3ncnc(SCC(=O)O)c3s2)cc1,26
3,CCn1c(-c2nonc2N)nc2cncc(Br)c21 [SB-738004],0
4,CCOC(=O)N1CCC(n2cnc(-c3ccc(F)cc3)c2-c2ccnc(N)n2)CC1 [SB-219952],30
5,NC(=O)Nc1sc(-c2ccc(F)cc2)cc1C(N)=O [GW789449],10
6,COc1cc2ncn(-c3cc(OCC4CCCCC4)c(C(N)=O)s3)c2cc1OC [GSK204559],0
7,Cl.Cl.NC[C@H](CC1CCCCC1)NC(=O)c1ccc(-c2ccnc3[nH]ccc23)s1 [GSK1581428],89
8,Cc1n[nH]c2cc(Nc3ccnc(Nc4cccc(CN5CCOCC5)c4)n3)ccc12 [GW682569],0
9,Cc1ccc(Nc2ccnc(Nc3ccc4c(c3)CS(=O)(=O)C4)n2)cc1O.Cl [GW579362],0
10,Cc1ccc2c(-c3ccnc(Nc4ccc(C(F)(F)F)cc4)n3)cnn2n1 [GW819776],77
11,CS(=O)(=O)c1cccc(CNc2nc(Nc3ccc4c(c3)[C@@H]3C[C@@H]4CNC3=O)ncc2C(F)(F)F)c1,2
12,Cl.c1ccc(Oc2ccc(Nc3ccnc4cc(-c5ccc(CN6CCNCC6)o5)ccc34)cc2)nc1 [GW567142],0
13,CN(c1ccc2c(c1)nc(NCc1ccc(F)cc1)n2C)c1ccnc(Nc2ccc(CS(C)(=O)=O)cc2)n1.Cl [GW813244],20
14,CS(=O)c1ccc(-c2coc3ccc(-c4n[nH]c(=O)o4)cc23)cc1 (stereo not shown),12
15,Cn1ccc2ncnc(Oc3ccc(NC(=O)Nc4ccnc(C(F)(F)F)c4)c(Cl)c3)c21,0
16,C[C@@H]1CCN(C(=O)N2CCCC2)C[C@@H]1N(C)c1ncnc2[nH]ccc12,0
17,CCn1c(-c2nonc2N)nc2cncc(CNC3CCNCC3)c21.Cl [SB-747651],0
18,Cc1cccc(-c2nc(Nc3ccncc3)c3sccc3n2)n1 [GW869641],15
